IL1B secr inh – blocks inflammasome-driven IL-1 beta release. THP-1 LPS/ATP IL-1B secretion, AlphaLISA, 16 h; active compounds read low. activity change, % at 57.5 µM. hit rate 4.7% among 360,000. AID 743279; in the data active = activity change below about -50%; inconclusive = mostly about -30% to -49%; note: % is set by controls: 0 for no effect and ±100 for the full control effect
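Secreted IL-1B measured by AlphaLISA bead assay after 16 h compound exposure of THP-1 cells; compounds (final up to 57.5 uM) added 1 h before LPS (250 ng/mL) and ATP (1.25 mM) stimulation; lower signal means less secretion.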
S-ASM inh – inhibitors of human secretory acid sphingomyelinase. P17405. placental ASM, HMU-PC fluorogenic substrate, 60 min. Potency, µM (series often up to 57.5 µM), for inactives: at the highest dose activity change, negative = inhibition, hits mostly inhibitors. hit rate 0.006% among 340,000. AID 504937; note: potency is the fitted concentration of half-maximal effect
Target sequence (P17405 47-631 limits assumed): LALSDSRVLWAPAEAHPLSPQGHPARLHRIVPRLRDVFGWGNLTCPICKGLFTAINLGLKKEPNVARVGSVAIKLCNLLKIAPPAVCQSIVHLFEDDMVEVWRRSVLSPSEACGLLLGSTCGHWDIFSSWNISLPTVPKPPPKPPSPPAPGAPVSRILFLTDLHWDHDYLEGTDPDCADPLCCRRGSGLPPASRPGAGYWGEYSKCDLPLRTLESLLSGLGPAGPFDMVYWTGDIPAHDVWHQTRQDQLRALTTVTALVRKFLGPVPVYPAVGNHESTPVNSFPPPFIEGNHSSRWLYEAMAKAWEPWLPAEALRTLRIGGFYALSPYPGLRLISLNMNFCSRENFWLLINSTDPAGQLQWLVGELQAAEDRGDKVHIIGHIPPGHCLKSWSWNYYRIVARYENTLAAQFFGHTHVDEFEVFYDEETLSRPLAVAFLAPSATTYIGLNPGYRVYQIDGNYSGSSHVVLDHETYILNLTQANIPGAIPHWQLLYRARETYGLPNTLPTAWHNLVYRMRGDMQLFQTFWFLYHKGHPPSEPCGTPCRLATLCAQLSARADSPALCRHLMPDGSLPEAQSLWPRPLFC
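Human placenta-derived ASM enzyme was preincubated with compound for 10 minutes at room temperature, then given fluorogenic substrate HMU-PC0 (9 uM final) for 60 minutes at 37 °C; a pH 10 stop preceded fluorescence reading at Ex 386/Em 447 nm.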
TGFb inhibitor – TGF-b pathway inhibition; HepG2 CAGA-GFP TGF-b/SMAD3 reporter, GFP fluorescence, 18 h; TGF-beta stimulated, 500 pg/mL final; Potency, µM (top dose mostly 46.1 µM), inactives show at the top dose activity, negative = inhibition, actives largely listed as inhibitors; hit rate 1.2% among 410,000; note: potency is the fitted concentration of half-maximal effect; % is set by controls: 0 for no effect and ±100 for the full control effect; nearly all actives have a fitted effect of over 65% in size
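Inhibition was scored as loss of TGF-beta-induced (500 pg/mL final, 18 hours, 37 degrees C) GFP in HEPG2 cells carrying a CAGA-GFP reporter, in DMEM with 1% FBS. Well GFP was summed per cell; Activity was normalised to unstimulated and stimulated DMSO wells, then concentration-response fitting.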
TDP1 cell CPT – DT40-hTDP1 cell growth loss with CPT; chicken DT40 Tdp1-/-;hTDP1 cells + 20 nM CPT, ATP luminescence, 48 h; Potency, µM (doses to about 46.2 µM), for inactives: at the top dose activity change, negative = growth inhibition, actives largely listed as inhibitors; hit rate 12% among 420,000; note: potency is the fitted concentration of half-maximal effect; % is set by controls: 0 for no effect and ±100 for the full control effect; nearly all actives have a fitted effect of over 55% in size
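Cell growth measured by CellTiter-Glo luminescence after a minimum 48 h, 37 C compound exposure with 20 nM CPT in Tdp1-knockout DT40 cells stably expressing hTDP1, seeded 400/well; qHTS titration format.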
DT40 TDP1 no CPT – qHTS for Inhibitors of human tyrosyl-DNA phosphodiesterase 1 (TDP1): qHTS in cells in absence of CPT; DT40 Tdp1-/- hTDP1 cells, no CPT, ATP luminescence, 48 h; Potency, µM (highest dose often 46.2 µM), without a hit: at the top dose activity change, negative = growth inhibition, most hits filed as inhibitors; hit rate 15% among 420,000; note: potency is the fitted concentration of half-maximal effect; % is set by controls: 0 for no effect and ±100 for the full control effect; nearly all actives have a fitted effect of over 55% in size
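A cellular qHTS used chicken DT40 cells lacking endogenous Tdp1 but carrying stably transfected human TDP1. Compounds were applied without camptothecin, and cell growth kinetics were judged by ATP-dependent luminescence after ≥48 hr.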
HepG2 tox – HepG2 cytotoxicity, counter-screen for TGF-b inhibitors. hit rate 0.76% among 410,000. HepG2 CAGA-GFP viability, ATP luminescence, 18 h. Potency, µM (doses to about 46.1 µM), inactives show top-dose activity change, negative = cytotoxicity, usual class: cytotoxic. AID 588856; note: potency is the fitted concentration of half-maximal effect
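HepG2 CAGA-GFP cells (1000/well, DMEM with 1% FBS) received compound, then TGF-beta at 500 pg/mL final, and were incubated 18 hours at 37 degrees C. Viability was read by CellTiter-Glo luminescence. Media-only wells were set as complete cell-killing and DMSO as no toxicity.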
An asterisk follows results filed as active; ? = inconclusive; nt = no result shown; ! = a repeat was not active. A selection: hits, their analogues and other compounds. The true share with any hit is near 19%. Unless noted, calls come from the whole dose curve; as a rule, active = well fitted curve in the direction sought with a large enough effect; inconclusive = small, poorly fitted or top-dose-only effect, or another doubt; inactive = no such curve, though single readings can be large; an effect the other way counts as inactive or inconclusive.

SMILES | IL1B secr inh | S-ASM inh | TGFb inhibitor | TDP1 cell CPT | DT40 TDP1 no CPT | HepG2 tox
Cc1ccc(N2CCN(C(=O)c3cn(CC4CCCCC4)nn3)C(C)C2)cc1 (stereo unspecified) | -5 | -6% | ? | 18µM* | ? | -4%
CC1=C(O)C(=O)C=C2C1=CC=C1[C@]2(C)CC[C@@]2(C)C3C[C@](C)(C(=O)O)CC[C@@]3(C)CC[C@@]12C (stereo partly specified) | nt | nt | nt | 1µM* | 0.82µM* | nt
COC(=O)C1=C(c2ccc(OC(F)(F)F)cc2)C[C@@H]2CC[C@H]1N2C(=O)NCc1cccc2ccccc12 | -71* | -15% | ? | ? | ? | 5%
NC(=O)CS(=O)C(c1ccccc1)c1ccccc1 (stereo unspecified) | nt | nt | nt | 6% | -7% | nt
NC(=O)c1cc(N2CC2)c([N+](=O)[O-])cc1[N+](=O)[O-] | -5 | -8% | 8% | 0.15µM* | 0.037µM* | 2%
CC(=O)c1ccc(OCC(=O)N2CCCC(N(C)Cc3ccccc3)C2)cc1 (stereo unspecified) | 6 | 8% | -21% | 0% | -6% | -7%
Clc1ccc(-c2csc3ncnc(Sc4nnnn4C4CC4)c23)cc1 | nt | nt | ? | 5µM* | 3.2µM* | -99%
COc1ccc(-c2nn3c(=O)cc(CN4CCN(S(=O)(=O)c5ccc(C)cc5)CC4)nc3s2)cc1 | nt | nt | -22% | 21µM* | 16µM* | -4%
O=C(NC(=S)N1C[C@H]2C[C@H](C1)c1cccc(=O)n1C2)c1ccc(Cl)cc1Cl | -1 | -2% | 17% | 2% | 1% | -3%
CCCCn1c(=O)c(C(=O)Nc2cccc(C)c2)c(O)c2ccccc21 | 25 | -2% | 8% | 5.8µM* | 4.6µM* | 5%
CC1CC(C)CN(S(=O)(=O)c2ccc3c(c2)oc(=O)n3CC(=O)NCc2cccnc2)C1 (stereo unspecified) | -14 | 1% | -21% | ? | ? | -24%
CC(C)(C)NC[C@H](O)COc1cccc2[nH]c(C#N)cc12 | nt | nt | nt | -7% | -15% | nt
O=C1NC(=O)N(Cc2ccco2)C(=O)/C1=C/c1ccc(-c2cccc([N+](=O)[O-])c2)o1 | ? | -4% | -15% | 18µM* | ? | -10%
Cc1cc(-c2cc(C)c(N)c(C)c2)cc(C)c1N | -3 | -3% | -1% | -5% | -14% | -6%
O=C1NCCOC(=O)[C@H](Cc2ccc(F)cc2)CC/C=C/C[C@@H]1CC(=O)N(CCO)Cc1ccccc1 | 29 | 0% | ? | 16µM* | ? | -13%
COC(=O)C1=C(c2c(C)noc2C)C[C@@H]2CC[C@H]1N2C(=O)NCc1ccc(F)cc1 | 0 | 3% | 5% | -4% | -21% | -7%
Cc1cc(C)n(-c2ccc(NN=C(C#N)C#N)cc2)n1 | -13 | -13% | ? | 10µM* | 7.3µM* | -78%
CCOC(=O)[C@]12Cc3cc(C)ccc3[C@H]1N(C(C)C)C(=O)c1ccccc12 | -113* | nt | nt | 10µM* | 6.5µM* | nt
COc1ccc([N+](=O)[O-])cc1N=Cc1c(O)n(CCc2ccccc2)c(=O)n(C(C)C)c1=O | 0 | -3% | ? | ? | 16µM* | -26%
C[C@@]12CCC3C(CCC4=CC(=O)CC[C@]43C)C1CCC2O (stereo partly specified) | nt | nt | nt | ? | 16µM* | nt
N#CCCn1cc(C(=O)NCc2ccccc2)c(-c2ccc3c(c2)OCCO3)n1 | 12 | -5% | 7% | -6% | -12% | -4%
CCCNC(=O)c1cc2c(c(-c3cccc(-c4cc5ccccc5o4)c3)n1)[C@@H](CCO)N(C(=O)NC(C)C)C2 | -11 | nt | nt | ? | ? | nt
CC(C)CN(C(=O)CN1CC=C(c2ccccc2)CC1)c1c(N)n(CC(C)C)c(=O)[nH]c1=O | -6 | -1% | 10% | ? | 18µM* | 0%
Cc1csc(NC(=O)C(Cl)c2ccccc2)n1 (stereo unspecified) (tested in a mixture with another compound) | -21 | 3% | 20% | ? | ? | -54%
CCC1(O)CCC2C3CCC4=CC(=O)CCC4C3CCC21CC (stereo unspecified) | 16 | -1% | 0% | 23µM* | 21µM* | -24%
SMILES | IL1B secr inh | S-ASM inh | TGFb inhibitor | TDP1 cell CPT | DT40 TDP1 no CPT | HepG2 tox
CCOC(=O)[C@]12Cc3cc(OC)ccc3[C@H]1N(Cc1ccccc1)C(=O)c1ccccc12 | -23 | 0% | ? | ? | 11µM* | -13%
Cc1nc(-c2cccc(CN(C)C(=O)Oc3ccc([N+](=O)[O-])cc3)c2)no1 | -7 | nt | nt | ? | 16µM* | nt
COC(=O)C1=C(c2ccc(OC(F)(F)F)cc2)C[C@@H]2CC[C@H]1N2C(=O)NCc1ccc(F)cc1 | -9 | -4% | ? | 18µM* | 21µM* | -4%
Cc1cccc(N2C(=O)CSC23C(=O)N(CC(=O)Nc2cccc(Cl)c2)c2ccccc23)c1 (stereo unspecified) | nt | nt | -24% | 23µM* | 16µM* | -8%
CCOP(=O)(OCC)c1ccc(OP(=O)(c2cccc([N+](=O)[O-])c2)c2cccc([N+](=O)[O-])c2)cc1 | 14 | 7% | 10% | 1% | -9% | -1%
COc1cccc(-n2c(O)c(C=NCCN3CCNCC3)c(=O)[nH]c2=S)c1 | 14 | 2% | 25% | 15% | -6% | -3%
O=P(O)(O)CN1CCNCCN(CP(=O)(O)O)CCNCC1 | -15 | 4% | 9% | 6.5µM* | 6.5µM* | 0%
COc1ccc(N2CCN(Cc3nc4ccccc4[nH]3)CC2)cc1 | 31 | 3% | -5% | 3% | -8% | 8%
COc1cc(C#Cc2c(-c3cncn3C)n(C)c3ccc(-c4cnc(N5CCOCC5)nc4)cc23)cc(OC)c1 | ? | -4% | -19% | 16µM* | 12µM* | -16%
CC1=C/C(=N\NC(=S)NCCc2ccccc2)CC(C)(C)C1 | -7 | -3% | -19% | ? | ? | -23%
CC(=O)O[C@@]12CO[C@@H]1C[C@H](O)[C@@]1(C)C(=O)[C@H](O)C3=C(C)[C@@H](O)C[C@@](O)([C@@H](OC(=O)c4ccccc4)C12)C3(C)C (stereo partly specified) | 5 | 0% | -8% | 9.2µM* | 9.2µM* | -1%
COC(=O)C1=C(c2ccc3ccccc3c2)C[C@@H]2CC[C@H]1N2C(=O)NCc1ccc(C(F)(F)F)cc1 | ? | -7% | ? | ? | ? | -26%
O=C(NC1CCCCC1)Oc1cc2oc(=O)sc2cc1Cl | 23 | 2% | ? | -17% | 15µM* | -34%
N#Cc1ccc(Cn2cc(C=O)c3ccccc32)cc1 | -1 | 0% | 1.4µM* | -14% | -5% | -47%
Cn1cccc1-c1cccnc1 | nt | nt | nt | -8% | -2% | nt
CCOc1cc2c(cc1OCC)-n1cccc1C(c1cc(C)c(OC)cc1C)NC2 (stereo unspecified) | -16 | -10% | ? | 10µM* | 7.3µM* | -33%
Cc1ccc(-c2nn3c(=O)cc(CN4CCN(C(=O)COc5ccc(C)c(C)c5)CC4)nc3s2)cc1 | nt | nt | -15% | ? | ? | -31%
O=C(Nc1cccc(Cl)c1)c1cnc2sc(N3CCCC3)nn2c1=O | nt | nt | nt | ? | ? | -18%

Screening data (PubChem)
